An excerpt weighted towards active compounds, which were near 1.2% of everything screened.
HttQ103 aggreg = inhibitors of mutant huntingtin aggregate formation in PC12 cells; PC12 HttQ103-GFP aggregates, Acumen cytometry, 40 h; Potency, µM (titrated, usually from 46.1 µM), for the others: top-dose activity change, negative = inhibition, most hits filed as inhibitors; 1.1% of 220,000 active; also: potency is read from the fitted curve at half-maximal effect; % is scaled to controls: 0 for no effect and ±100 for the full control effect; nearly all actives have a fitted effect of over 60% in size
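Read-out: GFP aggregate count by laser scanning cytometer (488 nm excitation, 500-530 nm emission, 1–25 µm objects >6 SD above background). Cells: PC12, inducible HTTex1-Q103-GFP, 100 nM tebufenozide; compounds titrated.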
GLA spleen mod = inhibitors or activators of human alpha-galactosidase in spleen homogenate. P06280. AID 2107. human spleen homogenate, 4MU-alpha-Gal fluorescence, 40 min. 0.008% of 240,000 active. Potency, µM (doses to about 80 µM), for the others: top-dose activity change, negative = inhibition, usual class: inhibitors;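 also: potency is read from the fitted curve at half-maximal effect; 0% = enzyme with vehicle and -100% = no enzyme basal signal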
Target sequence (P06280 32-429 limits assumed): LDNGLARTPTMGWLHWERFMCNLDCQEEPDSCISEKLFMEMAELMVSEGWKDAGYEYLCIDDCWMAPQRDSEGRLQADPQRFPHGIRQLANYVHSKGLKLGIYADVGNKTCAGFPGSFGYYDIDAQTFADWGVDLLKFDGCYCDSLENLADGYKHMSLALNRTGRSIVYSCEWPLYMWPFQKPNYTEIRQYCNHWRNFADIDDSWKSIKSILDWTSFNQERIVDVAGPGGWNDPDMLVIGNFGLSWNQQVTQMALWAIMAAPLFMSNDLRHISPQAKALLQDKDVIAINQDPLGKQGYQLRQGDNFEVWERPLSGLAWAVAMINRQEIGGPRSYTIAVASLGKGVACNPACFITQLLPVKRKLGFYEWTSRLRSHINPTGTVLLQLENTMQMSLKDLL
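Spleen homogenate 1 ug + cpd (titration) + 4-MU-alpha-D-galactopyranoside 1 mM; 37C 40 min; 50 mM citrate/phosphate pH 5.0, 0.01% Tween-20; stop pH 10; fluorescence 365/440; AC50 via Hill.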
HTT ATP protect = protects HTT-Q103 PC12 cells, measured by ATP | AID 1471 | Potency, µM (top dose mostly 56.4 µM), for inactives: cytoprotection (ATP increase), actives largely listed as activators | PC12 HTT-Q103 induced, cytoprotection, ATP luminescence, 40 h | 0.14% of 230,000 active; also: potency is read from the fitted curve at half-maximal effect; % of control where 0% means no effect; nearly all actives have a fitted effect of over 45% in size
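Cells were plated at 1500 per well in phenol red-free DMEM with 5% equine and 5% calf serum. Tebufenozide (100 nM final) and compounds were added, then ATPlite reagent, and luminescence was read.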
GLA inh pH 4.5 = inhibitors of human alpha-galactosidase A at pH 4.5 | 230,000 tested, under 10 active | purified enzyme, 4-MU-alpha-Gal fluorescence, pH 4.5 | activity change, negative = inhibition, % at 105 µM;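 also: 0% = full activity with enzyme and -100% = basal without enzyme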
Starred values were filed as active, the others as inactive; ? = inconclusive; . = no result given; ! = a repeat was not active; [ ] = dose if it differs, or a comment. Calls follow the shape of the dose curve; as a rule, active = well fitted curve in the direction sought with a large enough effect; inconclusive = small, poorly fitted or top-dose-only effect, or another doubt; inactive = no such curve, though single readings can be large; an effect the other way counts as inactive or inconclusive.

SMILES	HttQ103 aggreg	GLA spleen mod	HTT ATP protect	GLA inh pH 4.5
Cc1ccc2cc3cc(C(=O)N(CC(=O)NC4CCCC4)c4cccc(C)c4C)sc3nc2c1	-3%	-1%	3.2µM*	1
COc1ccc(CC(=O)OCC(=O)NCc2ccc(Cl)cc2)cc1	-5%	3%	-26%	0
COc1cc(Cl)nn(-c2ccccc2)c1=O	7%	2%	8%[10 µM]	13
CCOC(=O)c1cc(CC)sc1NC(=O)C1CC(=O)NN1Cc1ccccc1 (configuration not stated)	10µM*	-2%	0%[10 µM]	-7
COc1ccc(-n2c(-c3ccc(Br)cc3)c[n+]3c2SC(C)C3)cc1 (configuration not stated)	10µM*	3%	.	-4
COc1ccc(-c2cc(C3C4C=CCC(C)C4C(=O)N3Cc3ccccc3)ccc2F)cc1 (configuration not stated)	.	-15%	.	.
O=C(CSc1c2c(nc3ccccc13)CCC2)N1CCCC1	?	-14%	10µM*	4
CC(C)C(=O)NC(c1ccco1)c1ccc2cccnc2c1O (configuration not stated)	4µM*	-4%	-102%	3
Cn1c(=O)c2c(ncn2CCO)n(C)c1=O	4%	1%	2.5µM*!	-13
CCOC(=S)SCC(=O)Nc1nccs1	5.6µM*	-1%	-13%[10 µM]	4
COc1cccc(COc2cc3ccccc3nc2C)c1	1.8µM*	11%	-29%	-23
Cc1cc(=O)[nH]c(SCC(=O)Nc2cccc3ccccc23)c1C#N	3.2µM*	1%	20%	-1
Cc1ccc(OCC(=O)N2CC(C)OC(C)C2)c([N+](=O)[O-])n1 (configuration not stated)	3%	0%	0.05µM*	-14
COc1cc(OC)c(/C=C2/C(=O)Nc3ccccc32)c(OC)c1	.	9%	-22%[1.9 µM]	-6
Cc1ccc(C(=O)NNC(=O)C2CCN(S(=O)(=O)c3ccc(Cl)cc3)CC2)cc1	-7%	8%	-24%[10 µM]	2
O=C(N/N=C/c1ccc(O)cc1)c1cccc(C(F)(F)F)c1	9%	-2%	-6%[10 µM]	4
Cc1cc(C)n2nc(SCc3nnc(SCc4ccccc4Cl)s3)nc2n1	-23%	-2%	14%[10 µM]	-8
CC(=O)c1ccc(C2CC34CNS(=O)(=O)C3CC2O4)cc1 (configuration not stated)	.	11%	.	.
Cc1ccc(-c2oc3ccccc3c(=O)c2O)cc1	11µM*	-2%	-13%	-1
O=C(NC1CCCCC1)C(c1cccnc1)N(C(=O)CCl)c1ccccc1Cl (configuration not stated)	?	5%	-5%[10 µM]	-2
CCOC(=O)c1c(C)[nH]c(C)c1C(=O)CSc1nc2ccccc2c(=O)n1-c1ccc(C)cc1	?	6%	14%[1.9 µM]	-6
COc1ccc(Cc2nnc(N/N=C/c3ccc(Br)cc3)[nH]c2=O)cc1OC	6%[9.22 µM]	0%	12%[10 µM]	3
Cc1cc(C)nc(SCC(=O)N/N=C/c2cc(C)n(-c3ccccc3C)c2C)n1	?	-8%	.	-13
O=C(C(Sc1ccccc1)c1ccccc1)N1CCN(c2ccccc2F)CC1 (configuration not stated)	10µM*	?	-58%	-1
C=CCN1c2ccccc2[C@]23C[C@@H](C(=O)OC)N(S(=O)(=O)c4ccc5c(c4)OCCN5C)C2=NC(C(=O)OC)=C(C(=O)OC)[C@H]13	.	-5%[17.5 µM]	-23%[10 µM]	0
SMILES	HttQ103 aggreg	GLA spleen mod	HTT ATP protect	GLA inh pH 4.5
CCCn1nc2cc(C(=O)NCC34CC5CC(CC(C5)C3)C4)ccc2c1OCC	32µM*	6%	-29%	-14
CSCC[C@H](NC(=O)[C@H](CC(C)C)NC(=O)[C@H](Cc1c[nH]c2ccccc12)NC(=O)[C@H](CCC(N)=O)NC(=O)[C@@H](NC(=O)[C@H](Cc1ccccc1)NC(=O)[C@H](CC(=O)O)NC(=O)[C@H](CCC(N)=O)NC(=O)[C@H](C)NC(=O)[C@H](CCCNC(=N)N)NC(=O)[C@H](CCCNC(=N)N)NC(=O)[C@H](CO)NC(=O)[C@H](CC(=O)O)NC(=O)[C@H](CC(C)C)NC(=O)[C@H](Cc1ccc(O)cc1)NC(=O)[C@H](CCCCN)NC(=O)[C@H](CO)NC(=O)[C@H](Cc1ccc(O)cc1)NC(=O)[C@H](CC(=O)O)NC(=O)[C@H](CO)NC(=O)[C@@H](NC(=O)[C@H](Cc1ccccc1)NC(=O)[C@@H](NC(=O)CNC(=O)[C@H](CCC(N)=O)NC(=O)[C@H](CO)NC(=O)[C@@H](N)Cc1cnc[nH]1)[C@@H](C)O)[C@@H](C)O)C(C)C)C(=O)N[C@@H](CC(N)=O)C(=O)N[C@H](C(=O)O)[C@@H](C)O	.	0%	.	.
O=C(c1ccc(Nc2nccc(-c3cc4ccccc4s3)n2)cc1)N1CCC(N2CCCC2)CC1	.	-8%	.	.
CC(=O)N(Cc1c(C)nn(-c2ccccc2)c1Cl)c1ccc(Cl)cc1	13%	15%	6%	-11
O=c1[nH]c2ccccc2n1CCCSc1cnc2ccccc2n1	11µM*	-1%	-11%	-5
CC1=C(C(N)=O)N2C(=O)[C@@H](NC(=O)Cc3ccccc3)C2SC1 (some centres not stated)	.	-7%	8%	-8
CC(C)n1c(NCCc2ccccc2)nc2c1c(=O)n(C)c(=O)n2C	11µM*	10%	29%[10 µM]	3
COCCn1nc2cc(C(=O)NCC34CC5CC(CC(C5)C3)C4)ccc2c1OC	18%	1%	3%	7
O=C1CC(SCc2nc3ccccc3[nH]2)C(=O)N1c1cccc(F)c1 (configuration not stated)	4µM*	5%	?	-1
N#CC(C#N)=C1C=C2C=C(N3CCOCC3)CCC2CC1 (configuration not stated)	1.3µM*	1%	8%[10 µM]	-17
O=c1[nH]c(SCc2ccccc2Cl)nc2c1CCC2	-20%	14%	-3%	-8
Cc1cccc(N2CCN(C(=O)CSCc3c(C)noc3C)CC2)c1C	7.1µM*	-4%	-14%[10 µM]	-4
Cc1ccc(C)c(N(CC(=O)NC2CCCC2)C(=O)c2cc3cc4cccc(C)c4nc3s2)c1	-11%	7%	35%	4
CN(c1ccccc1)S(=O)(=O)c1ccc(NC(=O)c2ccc(-c3ccccc3)cc2)cc1	13µM*	1%	-37%	-5
Cn1cccc1C(=O)Nc1nc(-c2ccccn2)cs1	13µM*	-6%	-5%	-2
O=C(/C=C/c1ccco1)Oc1cc(Br)cc(/C=N/NC(=O)c2ccccc2O)c1	2.2µM*	-2%	-78%[10 µM]	1
CN1CCN(C2=CC3=CC(=C(C#N)C#N)CCC3CC2)CC1 (configuration not stated)	0.32µM*	-17%	-12%	-10
O=c1ccn(Cc2ccccc2)cc1	-13%[9.22 µM]	2%	-9%[10 µM]	3
C=C1C[C@@]23C[C@]1(O)CC[C@@H]2[C@]12C=C[C@@H](O)[C@](C)(C(=O)O1)[C@H]2[C@H]3C(=O)O	.	-5%[29.1 µM]	1%[40.3 µM]	-4
Oc1c(C(Nc2nc3ccccc3s2)c2ccco2)ccc2cccnc12 (configuration not stated)	?	-15%	15%[10 µM]	0
Oc1ccc2ccccc2c1/C=N/Nc1ccccc1	?	-2%	42%[10 µM]	0
O=C(/C=C/c1ccccc1)OCc1ccccc1	-8%	.	20%	.
CC1(C)COC(c2ccc(F)c([N+](=O)[O-])c2)=N1	35µM*	5%	17%[10 µM]	-6
Cc1ccccc1Cn1ccc(=NCc2ccccc2)cc1	18µM*	-2%	.	3
COC(=O)C1=CO[C@@H](C)[C@H]2CN3CCc4c([nH]c5ccccc45)[C@@H]3C[C@H]12	.	-12%[29.1 µM]	-17%[40.3 µM]	1
CN[C@@H](CCCN=C(N)N)C(=O)N[C@@H](CCCCN)C(=O)N1CCC[C@H]1C(=O)N[C@@H](Cc1c[nH]c2ccccc12)C(=O)N[C@H](C(=O)N[C@H](CC(C)C)C(=O)O)C(C)(C)C	.	2%	.	.
COc1ccc2c(c1)[nH]c1c(N3CCN(Cc4ccc5c(c4)OCO5)CC3)ncnc12	8.9µM*	-13%	-100%	-3
COc1ccccc1N1CCN(CCCNc2c(C)c(=O)n(C)c(=O)n2C)CC1	.	2%	18%	-2
CSCC[C@H](NC(=O)[C@H](CC(C)C)NC(=O)[C@H](CO)NC(=O)[C@H](CCC(=O)O)NC(=O)[C@H](CC(C)C)NC(=O)[C@H](Cc1ccc(O)cc1)NC(=O)[C@H](CCCCN)NC(=O)[C@H](CCCCN)NC(=O)[C@H](C)NC(=O)[C@H](CO)NC(=O)[C@H](CC(C)C)NC(=O)[C@H](CCC(N)=O)NC(=O)CNC(=O)[C@H](CC(C)C)NC(=O)[C@H](CC(C)C)NC(=O)[C@H](CCCCN)NC(=O)[C@H](CO)NC(=O)[C@H](Cc1ccccc1)NC(=O)[C@H](CC(=O)O)NC(=O)[C@H](CO)NC(=O)[C@@H](NC(=O)[C@H](Cc1ccccc1)NC(=O)[C@@H](NC(=O)CNC(=O)[C@H](CC(=O)O)NC(=O)[C@H](C)NC(=O)[C@@H](N)Cc1cnc[nH]1)C(C)C)[C@@H](C)O)C(N)=O	.	5%	.	.

Screening data deposited in PubChem by National Center for Advancing Translational Sciences (NCATS).
